The values that follow come from PubChem BioAssay (Tox21).

The structures appear in SMILES notation. Results filed as inconclusive are left out. Values without a mark were called inactive. The source made the active and inactive calls. Unless noted, calls come from the whole dose curve; as a rule, active = well fitted curve in the direction sought with a large enough effect in the repeat runs; inconclusive = weak or mixed curves; inactive = no such curve, though single readings can be large; an effect the other way counts as inactive or inconclusive.

Experiment [1] deals with Peroxisome proliferator-activated receptor gamma (Homo sapiens) (UniProt P37231). Nature of the experiment: qHTS assay to identify small molecule antagonists of the peroxisome proliferator-activated receptor gamma (PPARg) signaling pathway (AID 743191; calls by dose curve; note: nearly all actives have a fitted effect of over 30% in size; note: potency is the fitted concentration of half-maximal effect). The method in brief: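 GeneBLAzer PPARg UAS-bla HEK293H cells carrying a UAS-driven beta-lactamase reporter were plated at 3000 cells/well, preincubated 5 h at 37C, then given compound for 17 h at 37C; LiveBLAzer B/G FRET substrate was read after 1 h at room temperature.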
Sequence of Peroxisome proliferator-activated receptor gamma (Homo sapiens) (P37231 whole entry, looked up): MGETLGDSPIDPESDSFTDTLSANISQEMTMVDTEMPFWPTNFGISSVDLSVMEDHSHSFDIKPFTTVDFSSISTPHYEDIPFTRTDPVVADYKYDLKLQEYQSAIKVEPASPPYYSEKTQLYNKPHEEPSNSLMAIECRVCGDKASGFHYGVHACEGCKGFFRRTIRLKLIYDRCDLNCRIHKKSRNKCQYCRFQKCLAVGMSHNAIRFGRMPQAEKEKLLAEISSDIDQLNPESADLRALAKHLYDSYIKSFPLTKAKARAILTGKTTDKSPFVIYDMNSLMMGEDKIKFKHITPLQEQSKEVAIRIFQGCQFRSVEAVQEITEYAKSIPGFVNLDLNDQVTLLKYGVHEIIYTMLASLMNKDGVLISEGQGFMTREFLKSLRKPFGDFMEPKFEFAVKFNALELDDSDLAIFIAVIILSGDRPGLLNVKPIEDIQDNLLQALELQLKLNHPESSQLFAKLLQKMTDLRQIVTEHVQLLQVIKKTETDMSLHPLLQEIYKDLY

Experiment [2] is described as follows: qHTS assay to identify small molecule antagonists of the peroxisome proliferator-activated receptor gamma (PPARg) signaling pathway - cell viability counter screen (AID 743194). Note: nearly all actives have a fitted effect of over 55% in size. Put shortly: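 PPARg-UAS-bla HEK293H cells were plated, rested 5 h at 37 C, then treated with compounds plus rosiglitazone (50 nM final) for 17 h at 37 C; viability was then read by CellTiter-Glo luminescence after 30 min at room temperature.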

A short description of experiment [3]: qHTS assay for small molecule agonists of the antioxidant response element (ARE) signaling pathway (AID 743202; active = well fitted activation curve with a large enough effect in the signal ratio in the repeat runs, not every such curve was filed as active; the % refers to the signal ratio; note: potency is the fitted concentration of half-maximal effect). Put shortly:
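Steps: seed ARE-bla HepG2 cells (2,000/well); incubate 5 h at 37 C; add compounds by pin tool; incubate 16 h at 37 C; add FRET substrate; read fluorescence after 2 h at RT.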

Experiment [4] can be described thus: qHTS assay for small molecule agonists of the antioxidant response element (ARE) signaling pathway - cell viability counter screen (AID 743203; calls by dose curve; note: nearly all actives have a fitted effect of over 55% in size). Put shortly: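 Parallel cytotoxicity read-out for the ARE-bla screen: HepG2 reporter cells, 16 hrs with compounds, then CellTiter-Glo luminescence.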
Experiment [5] in a line: qHTS assay for small molecule activators of the heat shock response signaling pathway - cell viability counter screen (AID 743209). Note: nearly all actives have a fitted effect of over 50% in size. The method in brief: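 To flag cytotoxic compounds, HSE-bla HeLa cells plated at 1500 cells/well were dosed for 5 h at 37 C, followed by the reporter FRET read and then CellTiter-Glo, with luminescence recorded 30 min after reagent addition.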

Experiment [6] in a line: qHTS assay for small molecule activators of the heat shock response signaling pathway (AID 743210; active = well fitted activation curve with a large enough effect in the signal ratio in the repeat runs, with a control signal flat, not every such curve was filed as active; the % refers to the signal ratio;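 note: HeLa cells with beta-lactamase reporter driven by heat shock elements; series mostly up to about 63 µM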). Put shortly: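 Activation of heat shock element-controlled beta-lactamase expression is measured in HeLa cells by LiveBLAzer FRET fluorescence, with compound exposure lasting 5 h at 37 C and substrate loading 2.5 h at room temperature.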
Experiment [7] can be described thus: qHTS assay to identify small molecule that activate the aryl hydrocarbon receptor (AhR) signaling pathway - cell viability counter screen (AID 743086). Note: nearly all actives have a fitted effect of over 45% in size. Note: potency is the fitted concentration of half-maximal effect. The method in brief: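 HepG2-AhR-luc (HG2L7.5c1) cells, 4000/well, were preincubated 5 h at 37C, exposed to compound in qHTS format for 24 hr at 37C, then given CellTiter-Fluor for 30 min; viability was read as fluorescence in the reporter wells.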

Experiment [8] deals with Aryl hydrocarbon receptor (Homo sapiens) (UniProt P35869). Description: qHTS assay to identify small molecule that activate the aryl hydrocarbon receptor (AhR) signaling pathway (AID 743085).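 For activation: HG2L7.5c1 human HepG2 liver cells with stably integrated DRE-driven firefly reporter; series mostly up to about 70 µM.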 Note: nearly all actives have a fitted effect of over 15% in size. Note: potency is the fitted concentration of half-maximal effect. Put shortly:
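A multiplexed format paired cell viability (CellTiter-Fluor fluorescence) with AhR-dependent luciferase output (ONE-Glo luminescence) in the same wells of HepG2 DRE-luc cells after 24 h compound exposure at 37C.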

Experiment [9] deals with Peroxisome proliferator-activated receptor gamma (Homo sapiens) (UniProt P37231). Description: qHTS assay to identify small molecule agonists of the peroxisome proliferator-activated receptor gamma (PPARg) signaling pathway (AID 743094; active = well fitted activation curve with a large enough effect in the signal ratio in the repeat runs, not every such curve was filed as active; the % refers to the signal ratio). The method in brief:
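Fluorescence-based beta-lactamase readout in HEK293H PPARg UAS-bla cells after 17 h compound exposure (37C) and 1 h B/G FRET substrate incubation at room temperature.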

A short description of experiment [10]: qHTS assay to identify aromatase inhibitors - cell viability counter screen (AID 743084).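 Note: cells stimulated with testosterone during compound exposure; nearly all actives have a fitted effect of over 55% in size.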

Sequence of Aryl hydrocarbon receptor (Homo sapiens) (P35869 whole entry, looked up): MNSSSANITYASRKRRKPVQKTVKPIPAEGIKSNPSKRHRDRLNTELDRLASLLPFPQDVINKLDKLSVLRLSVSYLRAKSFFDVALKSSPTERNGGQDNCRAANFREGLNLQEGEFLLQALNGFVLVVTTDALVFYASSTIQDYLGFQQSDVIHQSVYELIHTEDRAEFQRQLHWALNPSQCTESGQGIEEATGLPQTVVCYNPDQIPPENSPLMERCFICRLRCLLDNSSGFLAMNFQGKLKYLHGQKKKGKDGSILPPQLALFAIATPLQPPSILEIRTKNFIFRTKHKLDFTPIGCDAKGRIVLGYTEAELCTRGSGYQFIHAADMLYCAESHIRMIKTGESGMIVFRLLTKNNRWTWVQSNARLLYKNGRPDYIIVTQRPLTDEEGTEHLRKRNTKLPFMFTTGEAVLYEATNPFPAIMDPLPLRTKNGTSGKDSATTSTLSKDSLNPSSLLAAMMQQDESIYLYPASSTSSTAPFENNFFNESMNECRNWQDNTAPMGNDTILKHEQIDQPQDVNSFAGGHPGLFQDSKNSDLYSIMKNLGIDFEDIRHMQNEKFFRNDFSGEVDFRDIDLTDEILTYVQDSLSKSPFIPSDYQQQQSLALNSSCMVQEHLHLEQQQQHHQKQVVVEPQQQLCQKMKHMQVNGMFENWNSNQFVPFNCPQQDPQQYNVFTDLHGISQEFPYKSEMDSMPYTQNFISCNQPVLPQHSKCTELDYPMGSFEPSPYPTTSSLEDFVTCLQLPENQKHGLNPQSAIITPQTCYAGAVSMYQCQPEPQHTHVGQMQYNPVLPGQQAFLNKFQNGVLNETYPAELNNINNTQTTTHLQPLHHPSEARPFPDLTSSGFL

As for `Cc1ccc2ccc(Cl)cc2n1`, the Potency entry in experiment [1] and in experiment [3] was “inactive” in each case. Also, the call in experiment [2], in experiment [4], in experiment [5] and in experiment [6] was inactive.

For `COc1ccc2c(c1OC)C(=O)O[C@@H]2[C@H]1c2c(cc3c(c2OC)OCO3)CCN1C`, the compound was called inactive in experiment [2], in experiment [4], in experiment [5] and in experiment [6]. Also, in experiment [3], the Potency result is “inactive”.

As for `COCCc1ccc(OCC2CO2)cc1` (centres undefined), the compound was called inactive in [2], in experiment [4], in [5] and in [6].

As for `O=C(NCC(O)CO)c1c(I)c(C(=O)NCC(O)CO)c(I)c(N(CCO)C(=O)CO)c1I` (centres undefined), in [7], the Potency result was “inactive”. For the same compound, the result in experiment [2], in experiment [4], in experiment [5] and in experiment [6] was inactive.

As for `NS(=O)(=O)c1cc2c(cc1Cl)CN(C1CCCCC1)C2=O`, the Potency entry in experiment [1] and in experiment [3] was “inactive” throughout. The call in experiment [2], in experiment [4], in [5] and in experiment [6] was inactive.

For `Cc1ccccc1C(=O)Nc1ccc(C(=O)N2CCCC(N(C)C)c3ccccc32)cc1` (centres undefined), the compound was called inactive in [2], in experiment [4], in [5] and in experiment [6].

For `CC(C)CCCCOC(=O)c1ccccc1C(=O)OCCCCC(C)C`, the Potency entry in experiment [8], in experiment [7] and in experiment [3] was “inactive” throughout. Also, the outcome in experiment [9], in experiment [2], in [4], in [5] and in experiment [6] was inactive.

Consider `COc1ccc2nc(SCc3ncc(C)c(OC)c3C)[nH]c2c1`, for which the Potency entry in [1] and in experiment [3] was “inactive” each time. The outcome in experiment [2], in [4] and in experiment [5] was inactive.

On to `CC(C)C[C@H](NC(=O)CNC(=O)[C@H](Cc1ccc(O)cc1)NC(=O)[C@H](CO)NC(=O)[C@H](Cc1c[nH]c2ccccc12)NC(=O)[C@H](Cc1cnc[nH]1)NC(=O)[C@@H]1CCC(=O)N1)C(=O)N[C@@H](CCCN=C(N)N)C(=O)N1CCC[C@H]1C(=O)NCC(N)=O` (stereo in doubt), for which the Potency result in experiment [7] and in [3] was “inactive” throughout. Also, the compound was classed as inactive in experiment [4] and in experiment [5].

Regarding `COc1cc2c(cc1OC)C(=O)CC2`, the Potency entry in experiment [1] and in experiment [3] was “inactive” in each case. The compound was called inactive in experiment [2], in experiment [4], in experiment [5] and in [6].

Consider `O=C(CCN1CCN(CCO)CC1)N1c2ccccc2Sc2ccc(C(F)(F)F)cc21`, for which the Potency result in experiment [8] and in experiment [1] was “inactive” in each case. The Potency in [7] is 21.1 µM (active). Moreover, the compound was classed as inactive in experiment [9], in experiment [2], in experiment [4] and in experiment [5].

For the compound `CCOCCOC(=O)/C=C/c1ccc(OC)cc1`, the Potency entry in [1] was “inactive”. In addition, the result in experiment [2], in experiment [4], in experiment [5] and in experiment [6] was inactive.

Turning to `O=C(c1ccc(O)cc1)c1ccc(O)c(O)c1O`, the Potency in experiment [8] is 61.4 µM (active). Moreover, the compound was classed as inactive in experiment [9], in experiment [2], in experiment [4], in experiment [5] and in experiment [6]. In addition, the Potency entry in experiment [3] is “inactive”.

As to `CC(C)(C)c1nnc(NS(=O)(=O)c2ccc(N)cc2)s1`, the compound was classed as inactive in experiment [2], in experiment [4] and in experiment [5].

In the case of `Brc1ccc(-c2ccccc2)cc1`, the Potency entry in [8] and in experiment [7] was “inactive” each time. The call in experiment [2], in experiment [4], in experiment [5] and in experiment [6] was inactive.

Turning to `Oc1ccccc1-c1nnco1`, the outcome in [2], in [4] and in experiment [5] was inactive. Besides, in experiment [3], the Potency entry was “inactive”.

With `CCCOC(=O)C(C)O` (centres undefined), the Potency result in experiment [8], in experiment [7] and in experiment [3] was “inactive” each time. In addition, the result in [9], in experiment [2], in [4] and in experiment [5] was inactive.

Regarding `C[C@@H]1O[C@@H](O[C@@H]2[C@@H](O)[C@H](OCCc3ccc(O)c(O)c3)O[C@H](CO[C@@H]3O[C@H](CO)[C@@H](O)[C@H](O)[C@H]3O)[C@H]2OC(=O)/C=C/c2ccc(O)c(O)c2)[C@H](O)[C@H](O)[C@H]1O`, in experiment [10], the Potency result was “inactive”. Moreover, the result in experiment [9], in [2], in experiment [4], in experiment [5] and in experiment [6] was inactive.

Regarding `O=P(O)(O)OP(=O)(O)O`, the compound was classed as inactive in experiment [2], in experiment [4], in [5] and in experiment [6]. Besides, the Potency result in [3] was “inactive”.

Take `CCC(C)(CCC(C)C)C(=O)O` (centres undefined): the outcome in experiment [2], in experiment [4] and in [5] was inactive. The Potency result in experiment [3] is “inactive”.

Turning to `COc1cc(N)ccc1C`, in experiment [7], the Potency result is “inactive”. Moreover, the result in experiment [4], in experiment [5] and in [6] was inactive.

For the compound `O=C(OCC(O)CO)c1ccccc1Nc1ccnc2c(C(F)(F)F)cccc12` (centres undefined), the Potency in experiment [1] is 16.8 µM (active). The compound was called inactive in [2], in experiment [4], in experiment [5] and in experiment [6].

As for `C=CC(OCC)OCC`, the Potency in experiment [8] is 60.4 µM (active); in [3], 34 µM (active). For the same compound, the compound was classed as inactive in experiment [9], in [2], in experiment [4], in experiment [5] and in experiment [6].

Take `CCn1ccc(NS(=O)(=O)c2ccc(N)cc2)nc1=O`: the outcome in experiment [2], in experiment [4], in experiment [5] and in experiment [6] was inactive.

Turning to `CN(CCOc1ccc(NS(C)(=O)=O)cc1)CCc1ccc(NS(C)(=O)=O)cc1`, the Potency entry in [8], in experiment [7] and in experiment [3] was “inactive” in each case. The call in [9], in experiment [2], in experiment [4], in [5] and in experiment [6] was inactive.

With `O=C(O)c1cc(Cl)cc([N+](=O)[O-])c1Cl`, the Potency result in experiment [8], in experiment [7] and in experiment [1] was “inactive” throughout. Moreover, the result in [9], in experiment [2], in [4], in experiment [5] and in [6] was inactive.

For `Nc1ccc(S(=O)(=O)Nc2ccc(Cl)nn2)cc1`, the Potency entry in [10] was “inactive”. Also, the call in experiment [9], in experiment [2], in experiment [4], in experiment [5] and in experiment [6] was inactive.

As for `O=C1CC(c2ccc(Cl)cc2)CC(=O)N1`, the compound was called inactive in [2], in [4], in [5] and in [6]. Besides, in [3], the Potency entry was “inactive”.

`CC(C)=CCOC(=O)c1ccccc1`: the Potency result in experiment [7] is “inactive”. Moreover, the call in [2], in experiment [4] and in [5] was inactive.

Consider `CC(C)CC(=O)O`, for which the Potency result in [10] was “inactive”. For the same compound, the call in experiment [9], in [2], in experiment [4], in experiment [5] and in experiment [6] was inactive.

With `Cc1cccc(OCC(O)CNC(C)(C)C)c1C` (centres undefined), the call in experiment [2], in experiment [4], in experiment [5] and in [6] was inactive.

Regarding `C=C(C)C(=O)OCc1ccccc1`, the Potency entry in experiment [8], in experiment [7] and in [1] was “inactive” in each case. Further, the outcome in experiment [9], in experiment [2], in experiment [4] and in experiment [5] was inactive.

For `Cc1ccccc1N=O`, in [7], the Potency result is “inactive”. The compound was classed as inactive in experiment [2], in experiment [4] and in [5].
